# Screens (PubChem)
# Arbovirus inh – blocks arbovirus infection | arbovirus infection cell-based antiviral screen | inhibition, % at 10 µM | hit rate 0.37% among 200,000 | AID 1251; in the data active means inhibition above about 30%
# MEKK2 WT-MEK5 – raises or lowers MEK5 binding to wildtype human MEKK2 PB1 domain; hit rate 1.1% among 290,000; AID 1531; bead flow cytometry, Alexa488-MEK5 binding to MEKK2 WT; actives lie on both sides; Q9Y2U5; binding response (% of control), % at 10 µM; in the data active means binding response below about 67% or above about 130%
# Pf gametocyte – inhibitors of late stage P. falciparum gametocyte viability; P. falciparum stage V gametocytes, ATP luminescence, 24 h; inhibition, % at 10.9 µM; hit rate 0.065% among 150,000; AID 743093;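 active means inhibition above the mean plus 3 SD of compounds within the control limits, set per campaign, cut at about 38% in these data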;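 further: 0% = DMSO wells and 100% = medium only without gametocytes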
# MEKK3 PB1 HTS – MEKK3-MEK5 PB1 interaction, increase or decrease | AID 1529 | hit rate 1.4% among 290,000 | binding response (% of control), % at 10 µM | bead-based flow cytometry, Alexa488-MEK5 binding to MEKK3; actives lie on both sides; 0 = blocked by unlabeled MEK5, 100 = vehicle;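 active means binding response more than 3 SD above or below the average of its plate-row segment, actives on both sides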;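 further: Alexa488 bead fluorescence after subtracting the streptavidin-only scavenger bead signal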
# Target sequence (Q99759 whole entry, looked up): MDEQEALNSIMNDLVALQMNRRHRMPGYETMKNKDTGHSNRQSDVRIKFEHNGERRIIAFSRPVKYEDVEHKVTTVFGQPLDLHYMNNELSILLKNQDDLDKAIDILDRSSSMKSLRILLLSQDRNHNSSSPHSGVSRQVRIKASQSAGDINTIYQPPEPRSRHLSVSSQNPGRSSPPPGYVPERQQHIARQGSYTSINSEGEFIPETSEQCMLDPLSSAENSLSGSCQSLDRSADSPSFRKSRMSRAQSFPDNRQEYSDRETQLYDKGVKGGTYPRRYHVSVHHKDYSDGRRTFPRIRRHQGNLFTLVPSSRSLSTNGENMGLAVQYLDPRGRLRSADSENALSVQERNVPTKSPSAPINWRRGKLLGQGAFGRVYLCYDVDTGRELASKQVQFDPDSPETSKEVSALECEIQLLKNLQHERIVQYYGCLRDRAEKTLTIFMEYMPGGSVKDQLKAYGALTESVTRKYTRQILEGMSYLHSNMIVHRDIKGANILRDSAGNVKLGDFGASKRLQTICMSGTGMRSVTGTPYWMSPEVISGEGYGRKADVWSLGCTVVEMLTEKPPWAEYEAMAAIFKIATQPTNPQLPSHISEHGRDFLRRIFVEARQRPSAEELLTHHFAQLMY
# MEKK2 mut-MEK5 – signal of MEK5 binding to mutant human MEKK2 PB1 domain | bead flow cytometry, Alexa488-MEK5 binding to MEKK2 mutant | percent response, % at 10 µM | hit rate 0.35% among 290,000; in the data active means percent response above about 24%, passing the limit was not always enough
# * hit, by the source's call; nt = not tested or not shown; [ ] = remark or other dose. The list is not random: actives were taken first. Their share in the collection is about 2.4%.
SMILES,Arbovirus inh,MEKK2 WT-MEK5,Pf gametocyte,MEKK3 PB1 HTS,MEKK2 mut-MEK5
CCCN1CCC(N(CCc2ccccc2)Cc2ccccc2)CC1,nt,119.0,nt,106.0,12.0
O=[N+]([O-])c1cccc(/C=N\N=C2c3ccccc3-c3ccccc32)c1O,39.8*,83.0,-5.3,91.0,-3.0
COc1ccc(N(CC(=O)Nc2ccc(C(N)=O)cc2)S(=O)(=O)c2ccc(C)c([N+](=O)[O-])c2)cc1,-1.8,-7.0*,11.4,102.0,6.0
O=C1c2ccccc2-c2onc3c(N4CCN(CCO)CC4)cc(N4CCN(C(=O)c5ccco5)CC4)c1c23,nt,85.0,nt,81.0*[inhibitor],3.0
CC(=O)N1CCC(C(=O)NC2CCCc3c2cnn3-c2cc(F)cc(F)c2)CC1 (centres undefined),nt,108.0,nt,103.0,10.0
Cc1cc(C)cc(NC(=O)c2ccc([N+](=O)[O-])o2)c1,-28.7,97.0,3.5,106.0,-5.0
CCN(CC)C(=S)SCC(=O)Nc1ncc2c(n1)CCCC2=O,nt,101.0,4.7,101.0,2.0
O=C(Nc1ncc(Cc2ccccc2)s1)C1=NCCN1,-4.4,102.0,38.3*,102.0,5.0
CC(C)C(=O)Nc1nc2c(c(=O)[nH]1)CCCC2,3.5,103.0,-4.9,104.0,-2.0
CC(=O)OCCCNc1cc(Sc2nc3ccccc3s2)c2nonc2c1[N+](=O)[O-],-40.0,91.0,nt,92.0,-5.0
Cc1ccc(S(=O)(=O)Nc2cc(C)on2)cc1,nt,102.0,nt,104.0,-2.0
COc1ccccc1N1CC(C(=O)Nc2nnc(SCc3ccccn3)s2)CC1=O (centres undefined),-3.5,109.0,-3.4,99.0,9.0
Cc1ccc(/C=N/Nc2ccnc3cc(Cl)ccc23)c(C)c1,-34.3,167.0*,1.5,101.0,30.0
CS(=O)(=O)Nc1cccc(C2=NN(S(=O)(=O)c3ccc(F)cc3)C(c3cccs3)C2)c1 (centres undefined),-4.1,7.0*,nt,103.0,6.0
CCOc1cccc2sc(N(CCN(C)C)C(=O)c3cc4ccccc4cc3OC)nc12,nt,149.0*,nt,101.0,19.0
N#CC1=C(SCC(=O)Nc2ccccc2)NC(=O)CC1c1ccc(O)cc1 (centres undefined),42.2*,114.0,nt,113.0,13.0
CCc1ccc(N(CC(=O)NC(C)(C)C)C(=O)CCC(=O)Nc2ccccn2)cc1,nt,101.0,-6.8,101.0,2.0
CCOC(=O)c1cc2c(N)c(C(=O)c3ccc(Br)cc3)sc2[nH]c1=O,32.3*,77.0,19.0,77.0,-7.0
CCS(=O)(=O)Nc1cccc(C2=NN(S(=O)(=O)CC)C(c3cccs3)C2)c1 (centres undefined),nt,nt,nt,17.0*[inhibitor],32.0*
CCc1nnc(NS(=O)(=O)c2ccc(NC(=O)COc3ccc4ccccc4c3)cc2)s1,42.3*,95.0,3.3,96.0,-1.0
Cc1c(C2C(C#N)=C(N)N(c3cccc([N+](=O)[O-])c3)C3=C2C(=O)CCC3)cnn1C (centres undefined),4.4,92.0,13.4,95.0,-8.0
Cc1cc(N2CCN(C)CC2)nc2ccc(NC(=S)NCCN3CCc4ccccc4C3)cc12,-8.8,158.0*,25.5,110.0,26.0
Cc1nn(C(C)C(=O)NCCCN2CCCCCC2)c(=O)c2cc3sccc3n12 (centres undefined),nt,144.0*,nt,108.0,15.0
CCn1c2ccccc2c2cc(NC(C)=O)ccc21,-0.5,100.0,-20.5,101.0,2.0
COc1ccc(/C=N/NC(=O)CNC(=O)COc2ccccc2)cc1,14.9,4.0*,nt,83.0,-60.0
SMILES,Arbovirus inh,MEKK2 WT-MEK5,Pf gametocyte,MEKK3 PB1 HTS,MEKK2 mut-MEK5
CCOC(=O)c1c(-c2ccccc2)csc1NC(=S)N(CC)CC,37.3*,119.0,7.1,100.0,11.0
Cc1ccc(C)c(N2CCN(C(=O)Cc3ccc(-n4c(=O)[nH]c5ccsc5c4=O)cc3)CC2)c1,36.3*,98.0,38.6*,99.0,-1.0
CC(C)c1ccc2c(c1)CCC1C(C)(CN)CCCC21C (centres undefined),nt,155.0*,nt,36.0*[inhibitor],25.0*
Cc1cc(-c2ccccc2)c2c(n1)sc1c(O)cc(=O)[nH]c12,nt,95.0,-11.6,93.0,-5.0
O/N=C(\Cn1ccnc1)c1ccccc1,nt,nt,-14.8,nt,nt
CCS(=O)(=O)Nc1cccc(C2=NN(S(C)(=O)=O)C(c3cccs3)C2)c1 (centres undefined),nt,nt,nt,12.0*[inhibitor],nt
N#C/C(=C/c1ccc(-c2ccccc2)o1)c1nc(-c2cccs2)cs1,1.9,nt,-18.0,98.0,117.0*
COc1ccc(CN2CC(C(=O)NCCCN3CCCCC3)CC2=O)cc1 (centres undefined),nt,103.0,nt,104.0,2.0
CCNCc1cc(Cl)c(OCc2ccccc2)c(OCC)c1,-31.3,112.0,-8.5,111.0,1.0
CN(C(=O)CCl)C1CCCc2ccccc21 (centres undefined),-11.1,93.0,2.4,92.0,-9.0
CC1CCC(C(C)C)C(OCC(O)C[N+]2(C)CCCCC2)C1 (centres undefined),7.2,85.0,-16.2,94.0,-12.0
Cn1c(CC(=O)NC(C)(C)CO)c(Sc2ccccc2)c2ccccc21,-11.2,93.0,11.8,89.0,2.0
CN(C)CCCN(C(=O)C1COc2ccccc2O1)c1nc2ccc(F)cc2s1 (centres undefined),0.7,129.0,-2.1,97.0,0.0
O=C(NC1CCCCCC1)c1ccco1,nt,105.0,nt,104.0,6.0
Cc1cccc(-c2nsc(SCC(=O)Nc3cc(C)on3)n2)c1,-12.5,94.0,nt,94.0,-3.0
COc1ccccc1/C=C/CN1CCC(n2nccc2NC(=O)CCc2ccccc2)CC1,nt,138.0*,nt,103.0,11.0
O=C(O)CCCNc1cc(N2CCN(C(=O)c3ccco3)CC2)c2noc3c2c1C(=O)c1ccccc1-3,nt,60.0*[inhibitor],nt,67.0*[inhibitor],-11.0
Cc1nn2c(-c3ccccc3)c(-c3ccccc3)nc2[nH]c1=O,31.7*,95.0,-30.9,94.0,-5.0
CCOc1ccc2nc(N(CCN(C)C)C(=O)c3cc4ccccc4cc3OC)sc2c1,nt,137.0*,nt,104.0,21.0
CCS(=O)(=O)c1ccc(O)c(NC(=O)COc2ccc(OC)cc2)c1,8.9,96.0,13.8,90.0,-2.0
Cc1ccc(C(C)C)c(OCC(=O)Nc2ccc3c(c2)nc(CCN2CCCCC2)n3C)c1,nt,141.0*,nt,103.0,12.0
CCOc1ccc(NC(=O)COc2nsnc2N2CCCCC2)cc1,-11.6,88.0,-26.4,89.0,-6.0
Cc1occc1-c1nnc(SCC(=O)Nc2ccccc2)n1C,-1.1,-13.0*,15.0,92.0,3.0
CCn1c2ccccc2c2cc(NC(=O)CN3CCCC3)ccc21,nt,139.0*,nt,100.0,19.0
N#CC1=C(N)C(C#N)(C#N)[C@H](c2c(F)cccc2F)[C@H]2CC3(CC=C12)OCCO3,-11.1,98.0,nt,102.0,3.0
CC(=O)NCCc1c(C)n(Cc2ccccc2)c2ccccc12,nt,101.0,13.8,104.0,0.0
